Columns and labels:
Assay in all cases: PBM binding z-score (relative to random genomic background probes); higher = stronger binding; sequences stand for … in GC…GCGATTGACAGCGTAGAATGAAGG
[1] = tested on: RARb homodimer (NR concentration 270 nM)
How it was run: (§1)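 Scanned fluorescence from custom Agilent 4×180K protein-binding microarrays was regression-normalized. Binding z-scores use random background probes as reference. Ligand-free nuclear receptor dimers were incubated on the arrays for 1 h and detected with antibodies against each partner (one per run).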

[2] = tested on: RARg:RXRa (NR concentration 270 nM, RXRa partner concentration 90 nM)
How it was run: as §1

[3] = tested on: RARg homodimer (NR concentration 270 nM)
How it was run: as §1

[4] = tested on: RXRa DBDmut IVT, anti-RXR (DBD mutation: RXRa K156A/R161A, NR concentration 90 nM)
How it was run: as §1

[5] = tested on: RXRa homodimer (NR concentration 180 nM)
How it was run: as §1

[6] = tested on: THRa:RXRa (NR concentration 90 nM, RXRa partner concentration 90 nM)
How it was run: as §1

[7] = tested on: THRa homodimer (NR concentration 90 nM)
How it was run: as §1

[8] = tested on: VDR homodimer (NR concentration 270 nM)
How it was run: as §1

Row | Sequence | PBM binding z-score [1] | PBM binding z-score [2] | PBM binding z-score [3] | PBM binding z-score [4] | PBM binding z-score [5] | PBM binding z-score [6] | PBM binding z-score [7] | PBM binding z-score [8]
1 | AATACAGGGTCATCGTAGGCCAGAGAACGCACAG | 3.8 | 6.12 | 5.66 | 3.55 | 6.83 | 4.95 | 1.74 | 2.9
2 | AGTACGAGGGCAATGAGTTGATAGCACGGGTGGC | 1.2 | 1.06 | 1.62 | 2.1 | 0.711 | 1.07 | -0.111 | 2.98
3 | CGTCCAAGGTCAGAGAAGTCAGTGAATGCCGAGT | 3.51 | 4.3 | 5.16 | 2.35 | 3.37 | 3.32 | 1.53 | 1.64
4 | CCGAGTAGGTTATGGGGCATCCAGGCAACGGTGA | 0.911 | 0.651 | 0.586 | -0.816 | 0.858 | 0.523 | 0.159 | -0.188
5 | CTCGAAAGATCGTGCTCAGGTGAGTATACCAAAC | -0.0864 | -0.0578 | -0.229 | -0.0478 | -0.33 | 1.28 | 0.584 | -0.082
6 | CGTCAAAGTTCAACTAAGGTAACGTAGAGCACGC | 4.06 | 6.15 | 6.74 | 4.65 | 5.34 | 5.11 | 1.86 | 3.92
7 | CTACCAAGGTGAACAAGGACGTTGATTACTATTC | 0.951 | 0.848 | 1.13 | 0.601 | 0.715 | 2.43 | 1.36 | 0.537
8 | TCTCGGAGGACACGAGAGGTCAGAGCTCGACATC | 4.3 | 3.89 | 4.28 | 0.77 | 3.07 | 3.98 | 1.64 | 1.81
9 | ATATGTAGGTTATCGTGTCATTCAGTTTGCGCAT | 1.17 | 0.973 | 0.988 | 1.09 | 1.06 | 0.907 | 0.568 | 1.53
10 | CGTCCAAGGTCATAGGAGGGCAGTGAAGACAGAT | 4.01 | 5.77 | 5.89 | 3.81 | 5.44 | 4.83 | 2.17 | 3.3
11 | TCGTGTAGATCAATAGAGGTTAAGAAAGTGCGCT | 1.47 | 0.551 | 0.428 | 0.621 | 1.23 | 2.09 | -0.291 | 0.428
12 | AAAATGAGGTTATACGTAGATCAGGGAAGAAAGT | 0.619 | 1.88 | 1.14 | 1.93 | 2.37 | 2.24 | 0.727 | 1.13
13 | CAAACTAGGTCACCGGAAGGTCAAAGTACGCATG | 5.73 | 8.48 | 7.65 | 2.43 | 6.46 | 4.8 | 3.25 | 3.52
14 | CCGACTGGGTCAGAAAGGTTACCATACCATCCGG | 3.1 | 3.34 | 3.44 | -0.333 | 3.12 | 2.09 | 0.207 | 1.14
15 | GCTACAGGGTCAAGGCCAGAGTACGCGTATTGAT | 3.58 | 5.38 | 5.17 | 3 | 5.92 | 3.42 | 1.38 | 2.4
16 | TCTAGCAGGCCAGCGGGTCACTCAAGAGGTACGG | 2.01 | 2.14 | 1.56 | 0.000361 | 1.77 | 1.42 | -0.34 | -0.133
17 | ATCTCTCGGTAACAAGTTCAGTGAAAGAGAGGAC | 1.84 | 0.867 | 1.2 | 0.226 | 0.539 | 0.976 | 0.753 | 2.29
18 | TCTTGTCGATCAAGCAGGTTAAGAAAGCCTGAGT | 0.296 | -0.133 | -0.273 | 0.138 | 0.0791 | 0.127 | -0.374 | -0.0959

— the supplement of paper PMC6555819
